# Screening data deposited in PubChem by several laboratories.
# Sampled rows, rich in hits. Any-hit rate of the full collection: about 32%.
# CYP2C9 activ = human CYP2C9 activators, primary screen, biochemical, luminescence | Cytochrome P450 2C9 (Homo sapiens), P11712 | recombinant CYP2C9, luciferin-H conversion; stronger effect = higher value; factor 1 = untreated enzyme, 0 = blocked | activation factor at 5 µM | actives 1.4% (n = 96,000) | AID 1024, 2008;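 active = activation factor of 2 or more for CYP2C9 at a 5 µM dose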;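 also: 0 = sulfaphenazole-blocked wells and 1 = vehicle-only wells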
# Target sequence (P11712 whole entry, looked up): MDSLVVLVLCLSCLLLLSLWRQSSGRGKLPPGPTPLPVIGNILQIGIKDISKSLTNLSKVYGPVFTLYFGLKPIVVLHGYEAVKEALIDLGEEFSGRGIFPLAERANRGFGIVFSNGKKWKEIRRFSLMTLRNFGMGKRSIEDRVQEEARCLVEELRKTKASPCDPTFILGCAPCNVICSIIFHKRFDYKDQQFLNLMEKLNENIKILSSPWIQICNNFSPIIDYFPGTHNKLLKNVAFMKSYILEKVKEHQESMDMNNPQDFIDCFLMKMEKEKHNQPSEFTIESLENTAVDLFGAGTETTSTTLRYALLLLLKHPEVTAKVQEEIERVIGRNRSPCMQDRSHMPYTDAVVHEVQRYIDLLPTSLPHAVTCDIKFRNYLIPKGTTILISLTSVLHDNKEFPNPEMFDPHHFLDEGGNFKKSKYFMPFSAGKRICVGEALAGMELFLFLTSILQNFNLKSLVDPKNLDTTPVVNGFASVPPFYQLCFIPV
# CYP2C9 inhib = blockers of cytochrome P450 2C9 activity – biochemical, luminescence, ADME assay, primary screen; actives 20% (n = 96,000); CYP2C9 Supersomes, luciferin-H conversion; inhibition, % at 5 µM;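 active = blocking of liver enzyme CYP2C9 beyond about 50% at 5 µM, limit read from the data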
# PostGolgi yeast = phenotypic screen on post-Golgi transport, primary screen | post-Golgi transport phenotypic cell assay | inhibition, % at 10 µM | actives 0.9% (n = 98,000);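 also: yeast cells grown in 1536-well plates; yeast grown about 18 h at 30C before absorbance read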
# CYP2C19 inhib = blockers of cytochrome P450 2C19 activity – biochemical, luminescence, ADME assay, primary screen; CYP2C19 Supersomes, luciferin-H EGE luminescence, 30 min; inhibition, % at 5 µM; actives 21% (n = 96,000); AID 778, 2007;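 active = CYP2C19 inhibition above a set limit at 5 µM in the primary screen, cut at about 50% in these data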;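 also: plate controls were negative control wells for no effect and 2.5 mM tranylcypromine positive control for full effect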
# CYP2C19 act = human CYP2C19 activators, primary screen, biochemical, luminescence; recombinant CYP2C19, luciferin-H EGE luminescence; stronger effect = higher value; 0 = fully inhibited enzyme, 1 = untreated enzyme; activation factor at 5 µM; 96,000 tested, under 10 active;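 active = activation factor of at least 2 at 5 µM in the primary screen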;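 also: 0 = wells with 2.5 mM tranylcypromine and 1 = vehicle-only wells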
# PostGolgi ctrl = growth inhibition of yeast control strain, primary screen, counter-screen for post-Golgi transport modulator project | efflux-deficient yeast background strain, growth absorbance A615, 16 h | inhibition, % at 10 µM | actives 5% (n = 98,000) | AID 738, 2007
# An asterisk follows results filed as active; . = no result given. Rule as the data show it, unless noted: active = inhibition above about 30%; inactive = the rest.
SMILES,CYP2C9 activ,CYP2C9 inhib,PostGolgi yeast,CYP2C19 inhib,CYP2C19 act,PostGolgi ctrl
CC(C)c1nnc(SCC(=O)NCCC2=CCCCC2)n1N,0.4,60.5*,-4.3,17.1,0.8,3.6
Cc1nnc(SCC(=O)Nc2ccc3c(c2)COC3=O)n1-c1ccccc1,0.6,41.0,-2.8,5.3,0.9,6.7
CCOC(=O)C1=C(N)OC2=C(C(=O)CCC2)C1c1ccccc1OCC (configuration not stated),0.5,48.6,-6.0,79.5*,0.2,25.2
COc1ccc(CN(C(=O)Cn2nnc3ccccc32)C(C(=O)NC(C)(C)C)c2ccco2)cc1 (configuration not stated),1,-1.9,6.8,-1.1,1,0.6
CCN(CC)c1ccc(C2C(C(=O)OCCOC(C)C)=C(C)NC3=C2C(=O)CCC3)cc1 (configuration not stated),0.7,25.4,14.1,27.4,0.7,2.5
CC(C)NC(=O)c1ccccc1NC(=O)c1ccccc1N(C)S(C)(=O)=O,0.9,14.9,3.7,-4.7,1,6.3
Cc1ccc(Cn2ncc3c(N4CCN(c5ccccc5C)CC4)ncnc32)cc1,0.3,74.3*,-3.6,60.1*,0.4,12.5
CCc1nnc(NC(=O)C2Cc3ccccc3CN2S(=O)(=O)c2cccs2)s1 (configuration not stated),0.4,63.4*,-4.8,61.1*,0.4,14.1
O=C(NC12CCC(O)C(SC1)/C2=N/O)c1ccccc1 (configuration not stated),1,-1.3,15.8,-1.1,1,14.2
Cc1ccc(S(=O)(=O)N(CC(=O)N/N=C/c2cccc(C)c2)c2cccc3cccnc23)cc1,0.9,10.7,-4.7,-11.0,1.1,1.8
O=C(c1ccco1)N1CCN(S(=O)(=O)c2ccc(S(=O)(=O)NC3CC3)cc2)CC1,0.8,20.0,3.4,4.4,1,4.9
c1ccc(-n2nnnc2SCc2cccc3nsnc23)cc1,0.6,38.4,-6.1,-2.0,1,17.4
CCc1ccccc1NS(=O)(=O)c1cc(C)ccc1OC,0.5,54.0*,-1.2,84.2*,0.2,29.1
CN(C)c1oc(-c2ccc(OCc3ccccc3)cc2)nc1C#N,0.9,14.9,-1.9,79.5*,0.2,9.2
CC(=O)c1c(C)nn(CC(O)Cn2c3c(c4cc(C)ccc42)CCCC3=O)c1C (configuration not stated),0.3,66.9*,3.5,54.3*,0.5,7.6
CC(C)OC(=O)CSc1nnc(-c2ccc(Cl)cc2Cl)n1N,0.4,59.1*,1.1,65.0*,0.3,0.4
COc1ccc(C2=NOC(C(=O)NCCN3CCOCC3)C2)cc1 (configuration not stated),1.1,-14.7,-3.4,-11.3,1.1,-2.0
CC1(C)CC(=O)C2=C(C1)N(Cc1cccnc1)C(=O)C2(NC(=O)c1ccc(F)cc1)C(F)(F)F (configuration not stated),0.8,22.6,-2.5,19.6,0.8,3.6
O=C(Nc1nc2c(s1)CCc1ccccc1-2)c1cccs1,1.1,-7.5,.,8.9,0.9,.
COc1ccc(C)cc1NCc1cccc(OC)c1OC,1.1,-9.2,7.9,38.8,0.6,4.6
O=C(Cc1ccc(-n2cccc2)cc1)N1CCN(c2ccccc2F)CC1,0.4,63.3*,0.5,49.8,0.5,9.7
O=C(N/N=C/c1ccco1)/C(=C/c1cccc([N+](=O)[O-])c1)NC(=O)c1ccccc1,0.9,11.1,-9.7,68.9*,0.3,-0.9
COc1ccc(-c2nc3ccccc3c(=O)n2CCCN2CCOCC2)cc1,0.9,6.8,-4.3,90.2*,0.1,1.2
CC(=O)SCC(C)C(=O)NCc1ccccc1 (configuration not stated),1,-0.3,8.8,63.5*,0.4,6.5
NS(=O)(=O)c1ccc(NC(=O)CSc2nnc(Cc3cccs3)n2-c2ccccc2)cc1,0.9,5.1,-8.2,-13.4,1.1,34.3*
SMILES,CYP2C9 activ,CYP2C9 inhib,PostGolgi yeast,CYP2C19 inhib,CYP2C19 act,PostGolgi ctrl
O=C(C#Cc1ccccc1)c1cccc([N+](=O)[O-])c1,1,-4.6,3.3,0.0,1,48.5*
COc1cc(C(=O)Sc2ccc(C)cc2)cc(OC)c1OC,0.9,6.9,15.4,18.6,0.8,45.3*
CCc1cccc(CC)c1N(COC)C(=O)Cn1c(C(C)O)nc2ccccc21 (configuration not stated),0.9,5.7,2.9,6.3,0.9,-10.3
COc1ccc(S(=O)(=O)NCCSCc2ccco2)cc1OC,2.2*,-124.1,-4.2,59.6*,0.4,3.6
COc1ccc2c(c1)CCc1c(C(=O)NC3CCCCC3)noc1-2,1,-2.8,-4.2,-1.2,1,22.1
CCCn1c(SCc2ccccc2)nc2c1c(=O)[nH]c(=O)n2C,1.1,-9.2,-2.8,23.6,0.8,49.5*
COC(=O)COc1ccc(Oc2cc(C)nc(SC)n2)nn1,1,-4.3,1.6,-1.2,1,15.1
N#CC(C#N)=c1ccc2c(c1)NC1(CCCCC1)N=2,0.4,56.0*,6.4,29.5,0.7,5.2
CCCCOC(=O)C1=C(C)Nc2ncnn2C1c1cc(OC)c(OC)cc1OC (configuration not stated),0.6,37.5,-2.6,-3.4,1,-2.2
Cc1c(C(=O)NCc2cccnc2)oc2ccc(S(=O)(=O)N3CCCCC3)cc12,.,.,-0.3,.,.,-0.3
Cc1cccc(C)c1NC(=O)C(c1ccc([N+](=O)[O-])cc1)N1CCCCC1 (configuration not stated),1.1,-9.3,-1.4,-0.2,1,0.4
O=C(O)CC(NC(=O)COc1ccc(Cl)cc1Cl)C(=O)O (configuration not stated),1.1,-10.0,-0.6,0.2,1,5.3
CCC1CCCCN1C(=O)CSc1nnc(-c2ccc(Cl)s2)o1 (configuration not stated),0.5,46.0,-6.7,95.0*,0.1,8.1
COC(=O)c1ccc(Oc2cc(C)nc(SC)n2)cc1,0.3,72.1*,-3.0,86.2*,0.1,10.1
c1ccc(-c2nc(CSc3n[nH]c(-c4cccs4)n3)cs2)cc1,0.7,32.6,-0.8,60.2*,0.4,33.7*
O=c1nc2ccccc2c2n1CC(CN1CCN(c3ccccc3F)CC1)N2 (configuration not stated),0.6,36.1,-1.2,-1.4,1,1.1
CC(=O)Nc1ccc(OCC(O)CN2CCN(Cc3ccccc3)CC2)cc1 (configuration not stated),1,4.1,-1.2,-9.4,1.1,3.8
COC(=O)c1cccc(NC(=O)CN2CCN(Cc3ccccc3)CC2)c1,0.4,64.3*,4.1,50.9*,0.5,5.8
Cc1ccc(NC(=O)c2cccc3c2C(=O)N(C2CCCCC2)C3)cc1,0.7,26.3,9.8,8.5,0.9,44.0*
